Ba/F3 V617F tox: reduced viability of JAK2V617F-dependent Ba/F3 cells, primary screen, JAK2V617F inhibitor project, cell-based, Ba/F3 EpoR-JAK2V617F, luminescence. ATP luminescence. inhibition, % at 5.6 µM. hit rate 1.1% among 220,000. AID 1446, 2008;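 active means inhibition above the campaign mean plus 3 SD over all tested compounds, cut at about 24% in these data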;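 further: cytokine-independent growth of Ba/F3 cells driven by EpoR plus mutant JAK2; 0% = DMSO-treated cells and 100% = JAK inhibitor I control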
GPR7 antagonist: GPR7 receptor antagonists, primary screen, cell-based, fluorescence, single concentration; Neuropeptides B/W receptor type 1 (Homo sapiens), P48145; GPR7-expressing cells, fluorescence antagonist assay; inhibition, % at 4.4 µM; hit rate 1.1% among 290,000; AID 1861, 2009; in the data active means inhibition above about 16%, passing the limit was not always enough;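 further: cells stimulated with the agonist NPW; 0% = agonist with vehicle and 100% = vehicle without agonist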
Target sequence (P48145 whole entry, looked up): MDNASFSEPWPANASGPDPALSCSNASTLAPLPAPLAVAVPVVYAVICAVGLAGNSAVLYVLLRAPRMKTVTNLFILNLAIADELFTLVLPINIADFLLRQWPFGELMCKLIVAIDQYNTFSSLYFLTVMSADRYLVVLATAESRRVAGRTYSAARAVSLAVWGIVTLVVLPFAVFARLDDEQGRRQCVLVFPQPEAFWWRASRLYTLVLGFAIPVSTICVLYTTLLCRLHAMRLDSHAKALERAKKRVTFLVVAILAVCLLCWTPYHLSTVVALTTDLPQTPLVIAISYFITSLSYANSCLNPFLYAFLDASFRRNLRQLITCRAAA
DNA FID counter: compounds displacing fluorescent DNA intercalator, primary screen, artefact control for HCV NS3 helicase inhibitor project, biochemical, FID fluorescence | hit rate 0.17% among 290,000 | inhibition, % at 7.9 µM | DNA fluorescent intercalator displacement; in the data active means inhibition above about 37%;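 further: 0% = vehicle and 100% = reference compound; higher means more ethidium bromide displaced from hairpin DNA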
KLF5 inhibitor: KLF5 expression inhibitors, primary screen, DLD-1 cells, luminescence; DLD-1 KLF5 promoter-luciferase reporter; inhibition, % at 5 µM; hit rate 0.23% among 290,000;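 active means inhibition above a per-plate limit of that plate's mean compound inhibition plus 3 SD, cut at about 60% in these data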;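 further: 0% = DMSO wells and 100% = LY294002 at 200 µM; higher means less KLF5 promoter-driven luciferase light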
IEC-6 tox: cytotoxicity in IEC-6 intestinal epithelial cells, primary screen, cytotoxicity control for KLF5 inhibitor project, cell-based, luminescence; IEC-6 cytotoxicity, luminescence viability; inhibition, % at 5 µM; hit rate 0.78% among 290,000; AID 1825, 2009; in the data active means inhibition above about 22%;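 further: 0% = plate median of test compound wells and 100% = cytotoxic reference compound wells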
BaF3 parental: parental Ba/F3 cell viability inhibition, counter-screen for JAK2V617F inhibitor project, murine pro-B, CellTiter-Glo luminescence; CellTiter-Glo ATP luminescence; AID 1486, 2009; hit rate 1.1% among 220,000; inhibition, % at 5.6 µM;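 active means inhibition above a per-campaign cutoff, the mean inhibition of all tested compounds plus 3 SD, cut at about 27% in these data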;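 further: 0% = DMSO wells and 100% = JAK Inhibitor I control wells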
* hit, by the source's call; / = no result shown. Sampled rows, rich in hits. Any-hit rate of the full collection: about 2.6%.

SMILES	Ba/F3 V617F tox	GPR7 antagonist	DNA FID counter	KLF5 inhibitor	IEC-6 tox	BaF3 parental
Cc1occc1C(=O)N1CCN(c2ncccn2)CC1	-1	-14	-6	-15	-1	92*
COc1ccc(NC(=O)CS(=O)(=O)c2cn(CC(=O)N3CCOCC3)c3ccccc23)cc1OC	/	-5	-15	-20	-3	/
N#Cc1c(NC(=O)c2ccccc2)sc2c1CCC2	37*	2	-16	-148	14	28*
Fc1ccc(Cn2nnc3ccccc32)cc1	/	0	-4	-19	-3	/
CCOC(=O)N1CCC(N2C(=O)c3ccccc3C2Nc2c(C)cccc2C)CC1 (configuration not stated)	-4	16*	-23	-32	2	1
Cc1ccc2nc(NC(=O)C3CCN(S(=O)(=O)c4cc([N+](=O)[O-])ccc4Cl)CC3)sc2c1	37*	7	2	14	2	38*
COc1ccccc1OCC(=O)Nc1ccc(N2CCCCC2)cc1	-2	-12	-27	-12	-3	10
Cc1ccc(C(c2nnnn2C2CCCC2)N2CCc3ccccc32)cc1 (configuration not stated)	6	-3	-19	-11	0	40*
Cc1cc(N2CCOCC2)nc2ccc(NC(=S)NCCC(C)C)cc12	/	-7	-4	-66	2	/
Nc1cc(=O)[nH]c(SCC(=O)NNC(=O)Cc2ccccc2)n1	0	-15	-6	-27	-7	3
O=C(NC1CCCCC1)c1sc(=S)n2c1[nH]c(=O)c1ccccc12	-2	-5	-4	-22	-3	1
Cc1ccccc1NC(=O)Cn1c(=O)n(-c2ccc(CC(=O)NCC3CCCO3)cc2)c(=O)c2ccccc21 (configuration not stated)	1	-1	-18	-12	-2	3
CC12CN(NC(=O)c3ccccc3F)C3(C#N)CC1CCC23C (configuration not stated)	5	20	-8	-4	4	90*
Cc1ccc(CNC(=O)COC(=O)c2c(C)noc2C)cc1	7	-3	-2	-25	-1	10
O=C(NC1CCCCC1)C(=S)NCc1ccccc1	0	-5	-15	-11	-9	3
O=[N+]([O-])c1ccc(C[n+]2cccc3ccc4cccnc4c32)cc1	60*	-9	10	28	-2	76*
Cc1cc(/C=N/Nc2nc(N3CCOCC3)nc(N3CCOCC3)n2)c(C)n1-c1ccccc1	-3	-7	-29	-31	-3	6
Cn1ncc(Cl)c1C(=O)Nc1nc2ccc(Cl)cc2s1	-3	-6	-5	-22	0	37*
O=C(CSc1nnc(-c2cccs2)n1Cc1ccccc1)NCc1ccc2c(c1)OCO2	-1	2	-33	0	2	4
Cc1ccc2nc(/N=C(\N)NC(=O)NC3CCCCC3)nc(C)c2c1	3	9	6	2	4	3
COc1ccc(COc2cc(-c3cccc(OC)c3)nc3ccc(NC(=O)c4ccc(OC)cc4)cc23)cc1	78*	5	-11	1	19	53*
CCO[C@H]1OC(C(N)=O)=C[C@@H](c2csc3ccccc23)[C@@H]1CCCO	0	0	-14	-25	-2	-2
CC(C)Cn1c(N)c(C(=O)COC(=O)[C@@H]2CCCN2C(=O)c2cccs2)c(=O)n(C)c1=O	-1	-15	-23	-7	-3	1
CN(C1=C(N2CCCCC2)C(=O)c2ccccc2C1=O)c1ccccc1	26*	-3	-4	-2	-1	65*
COc1ccc(-c2cn(-c3ccccc3)c3[n+]2CCS3)cc1	76*	4	2	-13	10	67*
SMILES	Ba/F3 V617F tox	GPR7 antagonist	DNA FID counter	KLF5 inhibitor	IEC-6 tox	BaF3 parental
COc1ccccc1OCCSc1nc2ccccc2c(=O)[nH]1	1	-5	1	-36	3	95*
CC1(C)CC(=O)C2=C(C1)OC(/N=C/N1CCCC1)=C(C#N)C2c1ccccc1 (configuration not stated)	6	-13	-21	-26	8	-2
CCN(C(=S)NCCOC)c1cccc2ccccc12	32*	-13	-15	-15	2	27*
CCOC(=O)Cn1c(=N)n(CCOc2ccc(Br)cc2)c2ccccc21	0	19*	28	-7	6	-2
O=c1oc2ccccc2nc1/C=C(O)/C=C/c1ccc(F)cc1	-1	-2	40*	21	-3	7
Cc1cc(NC(=O)c2ccc(-c3ccccc3F)o2)no1	1	-18	-7	-72	-6	8
CCOC(=O)C1=C(O)C(=O)N(c2ccc(S(N)(=O)=O)cc2)C1c1ccc(OC)cc1 (configuration not stated)	-1	-1	-9	-9	-1	6
CCC(C)NCCC(=O)Nc1ccc(Cl)c(S(=O)(=O)Nc2ccc(Cl)cc2)c1 (configuration not stated)	7	33*	34	-14	16	12
CCOC(=O)/C=C(\C)Nc1cc(C)nn1-c1ccccc1	5	-5	-9	-3	4	5
CC(C)CCNC(=S)Nc1ccc([N+](=O)[O-])cc1	2	22*	10	-12	-1	5
Cc1sc2ncnc(-n3nnc4ccccc43)c2c1C	0	-14	-7	-7	-2	3
COc1ccc(OCC(O)CNC(C)c2ccccc2)cc1 (configuration not stated)	/	6	2	-12	7	/
CCCNc1nc2c(c(=O)n(C)c(=O)n2C)n1Cc1cccc(C)c1	42*	16	-16	-30	4	45*
Cc1ccc2nc(-c3ccncc3)cc(-c3ccccc3)c2c1	-2	-15	-13	5	-6	8
O=C(CN1CCN(S(=O)(=O)c2ccc(Br)cc2)CC1)Nc1ccc2c(c1)OCO2	-3	31*	-24	-44	2	1
CCCCCc1ccc(OCCCC[n+]2ccccc2)c(CCCCC)c1	100*	-20	23	9	8	81*
Cc1ccc(C(=O)Nc2ccc3ccccc3c2)cc1	/	6	-5	72*	0	/

Bioassay records from PubChem BioAssay.
